Our source for the Potency values is PubChem BioAssay (Tox21).

Values joined by “and” are separate entries in the source; they are usually repeats but may differ in a detail not shown here. Identical values can stand only once. Results filed as inconclusive are left out. Entries that show only a call come without a potency. Active and inactive are the calls of the source. Calls follow the shape of the dose curve; as a rule, active = well fitted cell-killing curve with a large enough effect in the repeat runs; inconclusive = weak or mixed curves, or effect the other way; inactive = flat fitted curve, though single readings scatter.
Potency is read from the fitted curve at half-maximal effect.

The nature of this assay: cAMP Responsive Elements (CRE) small molecule antagonists, cell-based qHTS assay: qHTS cell viability counter screen (AID 2060913). Also: nearly all actives have a fitted effect of over 40% in size. Conditions: CRE-bla HEK293T viability, CellTiter-Glo luminescence, 5 h; series mostly up to 92.4 µM. The essentials: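 Viability of NKH477-stimulated (0.25 uM final) CRE-bla HEK293T cells is measured by CellTiter-Glo luminescence following 3 hrs compound exposure at 37 C.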
Consider `CCC(C)(C)c1ccc(CC(C)CN2C[C@@H](C)O[C@@H](C)C2)cc1` (stereo not given in full), for which the Potency result was “inactive”. Next, `C=CCNc1nc(NCC=C)nc(N2CCN(C(c3ccc(F)cc3)c3ccc(F)cc3)CC2)n1`: “inactive”; `Cc1c(Cl)cccc1Cl`: “inactive”. Take `COc1cc2ncnc(Nc3ccc(F)c(Cl)c3)c2cc1OCCCN1CCOCC1`: the Potency result is “inactive”.

With `CCN(CC)CCOC(=O)C(c1ccccc1)c1ccccc1`, the Potency entry is “inactive”. Next, `CCCCCCCCCCCC(=O)NCCCN(C)C`: 61.1 µM (active); `C=C(C)C(=O)OCCOCC`: “inactive”. Next, `CCOCCOCC`: “inactive”.

Take `CC(C)(C)c1ccc(CCC=O)cc1`: the Potency entry is “inactive”. `Cc1ncc([N+](=O)[O-])n1CCO`: the Potency entry was “inactive”.

Turning to `COC(C)(C)CC(C)=O`, the Potency entry is “inactive”. The result for `CCCCCCCCCCCC[N+](C)(C)C` reads 54.3 µM (active) and 61.1 µM (active) and 68.6 µM (active); that for `O=[N+]([O-])c1ccc(/C=N\O)o1`, “inactive”; that for `C=CC(=O)OCC1CC2CC1C1CCC(COC(=O)C=C)C21` (stereo not given), “inactive”. Regarding `[Cu+]`, the Potency result is “inactive”. The result for `CCCCCCCCCCCCN1CCCC1=O` reads “inactive”; that for `CC(C)(C)NC[C@H](O)COc1cccc2c1CCCC2=O`, “inactive”; that for `CCCCN(CCO)CCCC`, “inactive”. The result for `CC(C)C[C@H](NC(=O)[C@H](Cc1ccccc1)NC(=O)c1cnccn1)B(O)O` reads “inactive”. Next, `C=C(CC)C(=O)c1ccc(OCC(=O)O)c(Cl)c1Cl`: “inactive”; `CC(C)(O)C(=O)c1ccc(OCCO)cc1`: “inactive”. For the molecule `O=C(O)c1cc(C(=O)O)cc(S(=O)(=O)O)c1`, the Potency entry is “inactive”. Next, `O=C(O)[C@@H]1[C@H]2C[C@H]3c4[nH]c5ccccc5c4CCN3C[C@@H]2CC[C@@H]1O`: “inactive”. The result for `CN(C)CCCNCCCN(C)C` reads “inactive”. Turning to `CCCCc1ccc2c(n1)[C@@H](c1ccc(OC)cc1C[C@H](C)C(=O)O)[C@H](C(=O)O)[C@H]2c1ccc2c(c1)OCO2`, the Potency entry was “inactive”. `CC/C=C(\C(=O)N[C@@H]1C(=O)N2C(C(=O)OCOC(=O)C(C)(C)C)=C(COC(N)=O)CS[C@H]12)c1csc(N)n1`: the Potency result was “inactive”. Next, `OC1CCCCC1c1ccccc1` (stereo not given): “inactive”.

For the molecule `CC(=O)S[C@H](C(=O)N[C@H]1Cc2ccccc2[C@H]2CCC[C@@H](C(=O)O)N2C1=O)C(C)C`, the Potency entry is “inactive”. In the case of `C=C(C)C(=O)OCCOC(=O)C(=C)C`, the Potency entry was “inactive”. `Nc1ccc2cc(S(=O)(=O)O)cc(O)c2c1`: the Potency result is “inactive”. For `O=S(=O)(O)c1cccc2c(S(=O)(=O)O)cccc12`, the Potency entry was “inactive”.

Regarding `NCCN`, the Potency result is “inactive”. On to `COc1cc2nc(N3CCN(C(=O)C4COc5ccccc5O4)CC3)nc(N)c2cc1OC` (stereo not given), for which the Potency result is “inactive”. The result for `O=[N+]([O-])c1ccc(Nc2ccc(Nc3ccccc3)c(S(=O)(=O)O)c2)c([N+](=O)[O-])c1` reads “inactive”. On to `CCOCCOCCO`, for which the Potency result is “inactive”.

`COc1cc(S(=O)(=O)O)c(C)cc1N=Nc1c(O)ccc2cc(S(=O)(=O)O)ccc12`: the Potency entry is “inactive”.

As to `CCC(=O)OC(C)c1ccccc1` (stereo not given), the Potency result is “inactive”. The result for `Cc1ccc2nc(N)[nH]c(=O)c2c1Sc1ccncc1` reads “inactive”; that for `O=C(Nc1ccccc1)OCC(CN1CCCCC1)OC(=O)Nc1ccccc1` (stereo not given), “inactive”. Regarding `CC(=O)Nc1ccc(S(=O)(=O)Cl)cc1`, the Potency entry was “inactive”.
